Measured values as given in PubChem BioAssay.
Results filed as inconclusive are left out. Calls of active or inactive are those of the source.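 How the source made its calls, unless noted: active means viability increase at or above a cutoff of the median across tested compounds plus 3 SD (cut at about 8.5% in these data, passing the limit was not always enough); inconclusive means some gains above the cutoff, reason not given; inactive means the rest.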

Assays:
[1] = HUVEC growth inhibition – cell-based, human, primary screen (AID 575;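 active means viability at or below 30% in both replicate assays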;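 further: 100% = median of untreated cell wells with 0.1% DMSO on each plate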); conditions: HUVEC proliferation, CellTiter-Glo luminescence, 72 h; at 10 µM; stronger effect = lower value
[2] = growth inhibitors of H69AR lung tumor, primary screen, human, duplicate replicates (AID 580;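 active means viability at or under a set limit in both replicates, limit being median viability minus 3 SD, cut at about 48% in these data, passing the limit was not always enough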;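 further: 100% = mean luminescence of untreated wells and 0% = no signal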); conditions: H69AR lung tumor cells viability, ATP luminescence, 72 h; at 10 µM; stronger effect = lower value
[3] = reversal of MRP1-mediated doxorubicin resistance, pilot screen, H69AR cells, doxorubicin co-treatment (AID 601;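 active means viability loss from added drug above about 55%, and viability with drug at most 40%, in both replicates, limit read from the data, passing the limit was not always enough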); conditions: CellTiter-Glo, 72 h, at 10 µM; for differential viability (reversal): stronger effect = higher value
[4] = 384-well plate pilot, post-Golgi transport modulator project, inhibition of yeast transport mutant growth (AID 636; in the data active means inhibition above about 31%); conditions: absorbance 615 nm, about 18 h, stronger effect = higher value
[5] = growth suppression of yeast trafficking mutant, preliminary HTS, modulators of trafficking downstream of Golgi apparatus project, 1536-format plate, OD 615 nm (AID 637; in the data active means inhibition above about 30%); conditions: yeast transport mutant growth, absorbance 615 nm, 18 h; stronger effect = higher value
[6] = OD615 S. cerevisiae growth inhibition, permissive medium, pilot counter-assay, permissive growth control for S. cerevisiae lifespan shortening project (AID 705;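 active means growth inhibition above 25% in both replicates, a cutoff set 3 SD above the mean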); conditions: OD615, 24 h, at 10 µM, stronger effect = higher value
[7] = Restrictive medium S. cerevisiae growth inhibition, OD615, pilot screen of yeast lifespan reduction project, restrictive growth control (AID 706;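 active means growth inhibition above a set limit, 3 SD over mean compound inhibition, in both replicates, cut at about 43% in these data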;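 further: modified DeaD lifespan yeast strain shifted to restrictive glucose medium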); conditions: OD615, 48 h, at 10 µM, stronger effect = higher value
[8] = viability gain of MRP-1-high H69AR cells under doxorubicin, pilot screen, MRP-1 activator project, CellTiter-Glo, duplicate (AID 807); conditions: H69AR viability with doxorubicin, CellTiter-Glo luminescence; at 10 µM; stronger effect = higher value;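 further: compound pretreatment 18-22 h then 72 h combined with doxorubicin; 0% = doxorubicin alone and 100% = vehicle without doxorubicin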
[9] = growth suppression of beta-catenin knockout HCT116, pilot screen, human colon tumor cells (AID 823;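 active means cell viability at or below a set limit in both duplicate runs, the limit being the all-compound median minus 4 SD, cut at about 23% in these data, passing the limit was not always enough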;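 further: 0% = wells killed by 20 µM Hyamine and 100% = untreated DMSO cell wells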); conditions: CellTiter-Glo, 60 h, at 10 µM, stronger effect = lower value
[10] = growth suppression of PTEN-deleted HCT116, pilot screen, cell-based, HCT116 clonal line, CellTiter-Glo (AID 824;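 active means viability at or below 27.92% in each of two runs, the all-compound median minus 4 SD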;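 further: 0% = 20 µM Hyamine control and 100% = vehicle cell control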); conditions: 60 h, at 10 µM, stronger effect = lower value
[11] = inhibitors of the yeast RAM network, pilot screen, dse1pr::URA3 reporter, 5-FOA selection (AID 869;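 active means inhibition over a set limit, the all-compound mean plus 3 SD, in both replicate runs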;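 further: 0% = DMSO wells with no growth and 100% = 10 µM 1-NA-PP1 with full growth; RAM network block rescues cells from 5-FOA so hits raise OD615 growth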); conditions: S. cerevisiae dse1pr::URA3 5-FOA growth, OD615, 2 d; at 10 µM; stronger effect = higher value; strain carries analog-sensitive mutant Cbk1 kinase
[12] = RAM signaling pathway blockade in yeast – S. cerevisiae, Pdr1DBD-CYC8 efflux-inhibited sensitized strain, primary screen (AID 1298;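 active means RAM network inhibition above 8.4% in each of two replicates, 3 SD over the compound average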;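 further: 0% = DMSO untreated cells without growth and 100% = 10 µM 1-NA-PP1 full growth; higher means more yeast growth rescued from 5-FOA killing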); conditions: S. cerevisiae cbk1-as DSE1-URA3 strain, 5-FOA growth OD615, 2 d; at 50 µM; stronger effect = higher value
[13] = H69AR cells + 2 uM doxorubicin, measured here: viability with 2 uM doxorubicin, stronger effect = lower value
[14] = H69AR cells, compound alone cytotoxicity

| SMILES | viability [1] | viability [2] | differential viability (reversal) ([3]; H69AR cells + 2 uM doxorubicin) | viability [3, 13] | viability [3, 14] | inhibition [4] | inhibition [5] | growth inhibition [6] | growth inhibition [7] | viability increase [8] | viability [9] | viability [10] | inhibition [11] | RAM network inhibition [12] |
| --- | --- | --- | --- | --- | --- | --- | --- | --- | --- | --- | --- | --- | --- | --- |
| CCC(=O)Oc1ccc2c(C)cc(=O)oc2c1C | 91.1% (inactive) | 90.6% (inactive) | -11.8% (inactive) | 102% | 90.6% | 0.39% (inactive) | 9.21% (inactive) | -8.37% (inactive) | 7.31% (inactive) | -4.73% (inactive) | 102% (inactive) | 97% (inactive) | 0.15% (inactive) | 3.51% (inactive) |
| O=C(NCCc1cccc(Cl)c1)c1cccnc1 | 87.9% (inactive) | 103% (inactive) | 26.5% (inactive) | 76.8% | 103% | -2.21% (inactive) | 5.4% (inactive) | -1.24% (inactive) | 10.7% (inactive) | -0.51% (inactive) | 98.9% (inactive) | 98.3% (inactive) | 0.32% (inactive) | 1.21% (inactive) |
| O=C(CN1C(=O)NC(Cc2ccccc2)C1=O)Nc1ccccc1 (configuration not stated) | 101% (inactive) | 96.7% (inactive) | -0.17% (inactive) | 96.9% | 96.7% | -1.17% (inactive) | -0.63% (inactive) | -11.6% (inactive) | -16.5% (inactive) | 1.83% (inactive) | 97.8% (inactive) | 94.6% (inactive) | 1.85% (inactive) | 0.35% (inactive) |
| COc1ccc(-c2nc(N3CCCC3)[nH]c(=O)c2C#N)cc1 | 97% (inactive) | 87.9% (inactive) | 2.17% (inactive) | 85.8% | 87.9% | -1.45% (inactive) | 0.79% (inactive) | 0.51% (inactive) | 0.48% (inactive) | -0.94% (inactive) | 104% (inactive) | 90.7% (inactive) | 1.63% (inactive) | 3.39% (inactive) |
| O=C(c1ccc(NS(=O)(=O)c2cccs2)cc1)N1CCCCC1 | 72.9% (inactive) | 89.9% (inactive) | -7.68% (inactive) | 97.5% | 89.9% | -2.63% (inactive) | -9.05% (inactive) | 1.61% (inactive) | -2.64% (inactive) | -1.41% (inactive) | 93.8% (inactive) | 96.8% (inactive) | 0.805% (inactive) | 1.56% (inactive) |
| O=C(NCCN1CCN(c2ccccc2)CC1)c1ccc(NC(=O)C2CCCO2)cc1 (configuration not stated) | 96.9% (inactive) | 108% (inactive) | 8.13% (inactive) | 100% | 108% | -3.82% (inactive) | -0.48% (inactive) | -5.63% (inactive) | -8.76% (inactive) | -1.13% (inactive) | 95.6% (inactive) | 101% (inactive) | 1.66% (inactive) | 2.86% (inactive) |
| N#C/C(C(=O)c1ccccc1)=C1/CCCN1 | 95.8% (inactive) | 97.2% (inactive) | 5.69% (inactive) | 91.5% | 97.2% | -1.04% (inactive) | 5.08% (inactive) | -10.5% (inactive) | -8.62% (inactive) | 2.34% (inactive) | 108% (inactive) | 105% (inactive) | 1.44% (inactive) | 1.34% (inactive) |
| COCCn1c(=O)[nH]c2cc(C(=O)NCCCN3CCN(c4ccc(F)cc4)CC3)ccc2c1=O | 97.8% (inactive) | 100% (inactive) | 3.64% (inactive) | 96.6% | 100% | 0% (inactive) | -2.38% (inactive) | -12.8% (inactive) | -0.415% (inactive) | -0.08% (inactive) | 86.2% (inactive) | – | 0.63% (inactive) | 8.31% (inactive) |
| CC(=O)Nc1nc(-c2ccccc2)nc(C)c1C(C)=O | 103% (inactive) | 94.4% (inactive) | 7.1% (inactive) | 87.3% | 94.4% | 0.13% (inactive) | -2.22% (inactive) | -9.85% (inactive) | -7.77% (inactive) | -0.66% (inactive) | 93.4% (inactive) | 99.5% (inactive) | 0.585% (inactive) | 5.92% (inactive) |
| CCCCCOC(=O)CSc1nc2c(c(=O)[nH]c(=O)n2C)n1Cc1ccc(Cl)cc1 | – | – | – | – | – | – | – | 11.9% (inactive) | 23.6% (inactive) | -3.26% (inactive) | 93.2% (inactive) | 84.7% (inactive) | – | 2.16% (inactive) |
| CCN1CCN(c2cc(C)c3cc(NC(=O)c4cncc(Br)c4)ccc3n2)CC1 | – | – | – | – | – | – | – | -4.93% (inactive) | -2.12% (inactive) | -6.22% (inactive) | – | – | – | -0.98% (inactive) |
| COC(=O)c1nnc(-c2ccccc2)c(-c2ccccc2)n1 | – | – | – | – | – | – | – | -20.7% (inactive) | -24.7% (inactive) | -1.82% (inactive) | 104% (inactive) | 99.5% (inactive) | – | 9.17% (inactive) |
| CCOC(=O)c1c(NC(=O)c2ccc(Br)o2)sc(C)c1CC | – | – | – | – | – | – | – | 1.51% (inactive) | -8.3% (inactive) | -0.6% (inactive) | 73.8% (inactive) | 70.3% (inactive) | – | 9.97% (inactive) |
| CN(CC(=O)N1CCc2ccccc2C1)S(=O)(=O)c1ccc2c(c1)c(=O)n(C)c(=O)n2C | – | – | – | – | – | – | – | -12.3% (inactive) | -9.22% (inactive) | -3.24% (inactive) | 98.4% (inactive) | 90.2% (inactive) | – | 5.95% (inactive) |
| N#CC(=C1SC=CS1)c1nc(-c2ccccc2)cs1 | – | – | – | – | – | – | – | 5.05% (inactive) | -6.89% (inactive) | -3.21% (inactive) | 84.4% (inactive) | – | – | 9.12% (inactive) |
| O=C(Cn1c(=O)oc2cc(S(=O)(=O)N3CCCC3)ccc21)NC1CCCc2ccccc21 (configuration not stated) | – | – | – | – | – | – | – | -5.83% (inactive) | -9.71% (inactive) | -0.88% (inactive) | 97% (inactive) | 79.4% (inactive) | – | 10.3% (inactive) |
| Cc1cc(NC(=O)CSc2nc3c(c(=O)n2CCc2ccccc2)SC(C)C3)no1 (configuration not stated) | – | – | – | – | – | – | – | -12.6% (inactive) | -12.3% (inactive) | -1.68% (inactive) | 89.5% (inactive) | 96.6% (inactive) | – | 5.21% (inactive) |
| O=C(Nc1ccccc1-c1nc2ccccc2s1)c1ccco1 | – | – | – | – | – | – | – | -6.38% (inactive) | -20.9% (inactive) | -5.19% (inactive) | 74.7% (inactive) | 61.9% (inactive) | – | 6.4% (inactive) |
| O=S(=O)(NCC(O)COCc1ccco1)c1cccs1 (configuration not stated) | 114% (inactive) | 83.7% (inactive) | -0.665% (inactive) | 84.3% | 83.7% | -6.62% (inactive) | -5.56% (inactive) | -10.3% (inactive) | 2.05% (inactive) | -3.34% (inactive) | 92.8% (inactive) | – | 1.09% (inactive) | 6.29% (inactive) |
| CC(c1ccco1)N(C(=O)c1ccc(S(=O)(=O)N2CCCCC2)cc1)c1ccccn1 (configuration not stated) | 87.5% (inactive) | 86% (inactive) | -8.22% (inactive) | 94.2% | 86% | -4.03% (inactive) | 1.27% (inactive) | -17.7% (inactive) | 2.26% (inactive) | -4.13% (inactive) | 97.4% (inactive) | – | 1.19% (inactive) | 3.18% (inactive) |
| CCOc1ccc(-n2nnc3c(=O)n(CC(=O)c4ccccc4)cnc32)cc1 | – | – | – | – | – | – | – | -2.31% (inactive) | 1.56% (inactive) | 0.38% (inactive) | 101% (inactive) | 97% (inactive) | – | 3.09% (inactive) |
| COc1ccc(-c2nc(-c3cccc(C(F)(F)F)c3)no2)cc1OC | – | – | – | – | – | – | – | -2.88% (inactive) | 1.6% (inactive) | -0.18% (inactive) | 99% (inactive) | 93.3% (inactive) | – | 7.48% (inactive) |
| CCn1cc(C(=O)NC2CCCCC2)c(=O)c2cc(S(=O)(=O)N(C)C)ccc21 | – | – | – | – | – | – | – | -0.125% (inactive) | 2.4% (inactive) | -1.45% (inactive) | 102% (inactive) | 94.7% (inactive) | – | -1.57% (inactive) |
| CCSC1=C(C#N)C(c2cccc(O)c2)CC(=O)N1 (configuration not stated) | – | – | – | – | – | – | – | -2.26% (inactive) | -11% (inactive) | -1.66% (inactive) | 98.2% (inactive) | 97.1% (inactive) | – | 3.85% (inactive) |
| O=C(Nc1c(C(=O)Nc2ccccc2)cnn1-c1ccccc1)c1ccco1 | – | – | – | – | – | – | – | -3.7% (inactive) | -2.03% (inactive) | -4.51% (inactive) | 94.4% (inactive) | 94.3% (inactive) | – | 2.51% (inactive) |
| CCOC(=O)Nc1ccc(S(=O)(=O)Nn2cnnc2)cc1 | – | – | – | – | – | – | – | -14.5% (inactive) | 1.07% (inactive) | 0% (inactive) | 89% (inactive) | 108% (inactive) | – | 3.94% (inactive) |
| CCCc1cc(C(=O)NCCc2ccc(OC)c(OC)c2)no1 | – | – | – | – | – | – | – | 1.33% (inactive) | 4.92% (inactive) | -1.89% (inactive) | 106% (inactive) | 97.2% (inactive) | – | 3.29% (inactive) |
| Cc1ccc(C)c(N2CCN(CCCNC(=O)Cn3cc4c(n3)CCCCC4)CC2)c1 | 2.8% (active) | – | -31.3% (inactive) | 68.4% | 37.1% | -2.69% (inactive) | 4% (inactive) | -6.4% (inactive) | -0.285% (inactive) | -7.67% (inactive) | – | 19.6% (active) | 0.495% (inactive) | 4.06% (inactive) |
| CCOC(=O)c1c(NC(=O)c2cccs2)sc2c1CCC2 | – | – | – | – | – | – | – | -13.6% (inactive) | -20.4% (inactive) | -0.45% (inactive) | 91.7% (inactive) | 90.4% (inactive) | – | 4.33% (inactive) |
